Screening data deposited in PubChem BioAssay by National Center for Advancing Translational Sciences (NCATS).
An excerpt weighted towards active compounds, which were near 9% of everything screened.
BAZ2B inh: qHTS Assay for Inhibitors of BAZ2B; AlphaScreen BAZ2B-H3K14Ac peptide displacement; Potency, µM (titrated, usually from 114 µM), usual class: inhibitors; hit rate 4.4% among 360,000; Bromodomain adjacent to zinc finger domain protein 2B (Homo sapiens), Q9UIF8; AID 504333, 2011; note: nearly all actives have a fitted effect of over 60% in size
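BAZ2B 50 nM plus b-H3(5-23)K14Ac 50 nM, PBS pH 7.4/0.01% Tween-20, 30 min RT; compound added (max 110 uM), 30 min RT; streptavidin donor/Ni-chelate acceptor beads 10 ug/mL final, 20 min dark; AlphaScreen read.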
PLK1 PBD block: qHTS for Inhibitors of PLK1-PDB (polo-like kinase 1 - polo-box domain): Primary Screen; Serine/threonine-protein kinase PLK1 (Homo sapiens), P53350; Plk1 PBD binding of FITC phosphopeptide, fluorescence polarization; Potency, µM, hits mostly inhibitors; hit rate 2.8% among 360,000; AID 720504, 2013; note: series mostly up to about 57 µM; nearly all actives have a fitted effect of over 65% in size
HP1b chromo inh: HTS for Inhibitors of HP1-beta Chromodomain Interactions with Methylated Histone Tails; AID 540317, 2011; Chromobox protein homolog 1 (Homo sapiens), P83916; AlphaScreen HP1-beta / biotin-H3K9me3 peptide binding; hit rate 0.56% among 390,000; Potency, µM (top dose mostly 114 µM), usual class: inhibitors; note: nearly all actives have a fitted effect of over 70% in size
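Compound inhibition of the preformed complex between 50 nM HP1-beta and 50 nM biotinylated H3K9me3 peptide was read by AlphaScreen. Buffer was PBS pH 7.4 with 0.01% Tween-20. Incubations ran 30 min at room temperature, with 10 ug/mL donor/acceptor beads.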
ALOX12 inh: Primary qHTS assay for inhibitors of human arachidonate 12S-lipoxygenase (ALOX12): Round 2 | Polyunsaturated fatty acid lipoxygenase ALOX12 (Homo sapiens), P18054 | purified 12hLO, xylenol orange hydroperoxide absorbance | Potency, µM (top dose mostly 108 µM), hits mostly inhibitors | hit rate 1.1% among 580,000 | AID 1671190, 2021
Target sequence (P18054 whole entry, looked up): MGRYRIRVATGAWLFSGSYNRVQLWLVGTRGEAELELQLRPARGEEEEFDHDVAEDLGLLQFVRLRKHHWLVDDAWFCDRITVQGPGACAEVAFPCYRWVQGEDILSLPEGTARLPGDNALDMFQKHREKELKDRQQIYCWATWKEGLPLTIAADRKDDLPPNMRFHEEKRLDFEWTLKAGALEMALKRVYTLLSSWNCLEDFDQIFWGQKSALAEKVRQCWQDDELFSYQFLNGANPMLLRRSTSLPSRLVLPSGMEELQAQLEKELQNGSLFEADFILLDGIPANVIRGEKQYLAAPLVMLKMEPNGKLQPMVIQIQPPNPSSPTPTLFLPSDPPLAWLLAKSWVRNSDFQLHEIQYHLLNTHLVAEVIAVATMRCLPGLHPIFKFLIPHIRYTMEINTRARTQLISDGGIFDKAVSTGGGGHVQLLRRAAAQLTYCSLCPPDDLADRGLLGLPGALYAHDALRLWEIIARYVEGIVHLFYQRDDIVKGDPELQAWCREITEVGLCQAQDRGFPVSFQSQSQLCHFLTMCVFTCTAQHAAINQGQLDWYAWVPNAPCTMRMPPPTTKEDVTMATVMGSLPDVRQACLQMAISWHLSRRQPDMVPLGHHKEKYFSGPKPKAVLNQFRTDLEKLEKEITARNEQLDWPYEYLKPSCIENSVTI
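Hydroperoxide product was detected by ferrous iron/xylenol orange as the 573 to 405 nm absorbance ratio. Arachidonic acid at 40 uM (final) was turned over for 30 min at room temperature by 150 nM human 12hLO, pH 7.0 Hepes buffer, after 15 min compound preincubation.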
G9a inh: qHTS Assay for Inhibitors of Histone Lysine Methyltransferase G9a | Histone-lysine N-methyltransferase EHMT2 (Homo sapiens), Q96KQ7 | G9a H3K9 monomethylation, AlphaScreen, 2 h | Potency, µM (doses to about 102 µM), actives largely listed as inhibitors | hit rate 8.8% among 350,000; note: nearly all actives have a fitted effect of over 75% in size
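Signal arises when biotinylated H3K9 peptide, once monomethylated, bridges streptavidin donor and antibody-captured acceptor beads. Enzyme at 20 nM was preincubated 15 min with test compounds; peptide 500 nM and SAM 20 uM then reacted for 2 h.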
JMJD2A Tudor inh: qHTS Assay for Inhibitors of JMJD2A-Tudor Domain. Lysine-specific demethylase 4A (Homo sapiens), O75164. hit rate 4.4% among 390,000. Potency, µM (highest dose often 114 µM), hits mostly inhibitors. AlphaScreen JMJD2A-Tudor / H3K4me3 peptide binding; note: nearly all actives have a fitted effect of over 50% in size
Numbers stand for hits; 0 = inactive; ? = inconclusive; - = no result shown; [ ] = another dose, or the depositor's remark. Calls come from the whole dose curve; as a rule, active = well fitted curve in the direction sought with a large enough effect; inconclusive = small, poorly fitted or top-dose-only effect, or another doubt; inactive = no such curve, though single readings can be large; an effect the other way counts as inactive or inconclusive.

SMILES | BAZ2B inh | PLK1 PBD block | HP1b chromo inh | ALOX12 inh | G9a inh | JMJD2A Tudor inh
COc1ccc(Cc2nc(-c3cccs3)no2)cc1 | 0 | 0 | 0 | 0 | 0 | 0
CCC1C(=O)CC(c2ccc([N+](=O)[O-])cc2)NC1c1ccc([N+](=O)[O-])cc1 (stereo unspecified) | ? | 0 | 0 | 0 | - | ?
CN1CC[C@@]2(CCCN(C(=O)c3cc(C(F)(F)F)cc(C(F)(F)F)c3)C2)C1 | - | - | - | 0 | 0[12.7 µM] | -
OC(C#CCN1CCCC1)(c1ccccc1)c1cccnc1 (stereo unspecified) | 79µM | 0 | 0 | ? | 8.9µM | 28µM
COc1cccc(C2=Cc3ccc(F)cc3C(CC(C)=O)N2c2ccc(-c3cc(OC)c(OC)c(OC)c3)cc2)c1 (stereo unspecified) | - | 0 | - | 0 | - | -
CCc1nc(C#N)c(NCC(c2ccccc2)N2CCOCC2)o1 (stereo unspecified) | - | - | - | 0 | - | -
COC(=O)c1ccc(CSc2nc3scc(-c4cccs4)c3c(=O)[nH]2)o1 | - | ? | 0 | 0 | ? | 45µM
COC[C@H]1C[C@@H](NC(=O)c2ccc3c(c2)OCO3)[C@H](O)[C@@H]1O | - | - | - | 0 | - | -
COc1cccc(-c2cc(=O)c3cc(NC(=O)c4ccc(N(C)C)cc4)ccc3[nH]2)c1 | 79.4µM | 0 | 0 | - | 31.6µM | 0
O=C(c1cnccn1)N1CCc2ccccc21 | ? | 0 | 0 | 0 | 0 | 79µM
CSc1ccc(-c2sc(Nc3ccccc3)n[n+]2-c2ccccc2)cc1 | 45µM | 24µM | 0 | - | 35µM | 56µM
CCOC(=O)c1cc2c(ccn2C)n1Cc1cc(C)ccc1C | 50µM | 0 | ? | 0 | 50µM | 25µM
CC1(OC(=O)C2CCCC2)C(=O)C=C2C=C(c3ccsc3)OC=C2C1=O (stereo unspecified) | 50µM | ? | ? | 7.9µM | ? | ?
Cc1nc2ccccc2c(=O)n1NC(=O)c1ccc([N+](=O)[O-])cc1 | - | ? | 0 | 0 | 0 | 8.9µM
Cn1c(N2CCN(c3ccccn3)CC2)nc2c1c(=O)n(Cc1ccc(Cl)cc1)c(=O)n2C | ? | 0 | 0 | 0 | 40µM | ?
CCc1ccc(-c2[nH]nc3nc(-c4ccc(OC)cc4)cc(C(=O)NCCc4ccc(OC)c(OC)c4)c23)cc1 | 0 | - | 0 | 0 | 0 | 0
COc1ccc(C(=O)N(C)C2CCCCC2)cc1OC1CCN(C(C)C)CC1 | 0 | 0 | 0 | 0 | 0 | 0
c1ccc(-c2n[nH]c3c2CCC3)cc1 | 0 | 0 | 0 | 0 | 0 | 0
NC(=O)c1c(NC(=S)Nc2ccc(F)cc2)sc2c1CCCC2 | 0 | ? | 0 | ? | 22µM | 0
CCCCn1nnnc1NCc1cccnc1 | 0 | 2.99µM | 0 | 0 | 0 | ?
COc1ccc(S(=O)(=O)Nc2ccc(S(=O)(=O)Nc3nccs3)cc2)cc1 | 0 | 0 | 0 | 0 | 50µM | 0
C=CC[n+]1c(/C=C/c2ccc(OC(C)=O)c(OC)c2)ccc2ccccc21 | 0 | 0 | 0 | ? | 79µM | 0
C/C(=N\NC(=O)c1cc(C)nc2ccccc12)c1ccccn1 | 7.94µM | 0 | 0 | 0 | 0[2.33 µM] | 20µM
CC(CN1CCCCC1)NC(=O)c1scnc1-c1ccccc1 (stereo unspecified) | - | 0 | - | 5.6µM | - | -
OCc1nnc(C2CC(Nc3ncnc4ccccc34)C2)n1C1CC1 (stereo unspecified) | - | - | - | 0 | - | -
SMILES | BAZ2B inh | PLK1 PBD block | HP1b chromo inh | ALOX12 inh | G9a inh | JMJD2A Tudor inh
Cc1cc(C(=O)COC(=O)c2ccc(Cl)c(S(N)(=O)=O)c2)c(C)n1C1CC1 | ? | 0 | ? | 0 | 50µM | ?
COc1ccc(C(=O)NNC(=O)C2=NN(c3ccccc3)C(=O)CC2)cc1 | 0 | 0 | 0 | 0 | - | 0
CCOc1ccc2c(c1)O/C(=C\c1cccc(OS(C)(=O)=O)c1)C2=O | - | - | - | 0 | - | -
Cc1cc(C(=O)OCC(=O)N2CCCC2)c2ccccc2n1 | 0 | 0 | 0 | 0 | 0 | 0
CC(=O)N1CCN(c2ccc(NCc3ccc(F)cc3)cc2)CC1 | 0 | 0 | 0 | ? | 7.94µM | ?
O=c1c(F)cn(C2CCCO2)c(=O)n1Cc1c(Cl)cccc1Cl (stereo unspecified) | 0 | 0 | 0 | 0 | 0[12.7 µM] | 0
CN=C1SC(CC(=O)Nc2ccc(N3CCOCC3)cc2)C(=O)N1C (stereo unspecified) | 0 | 0 | 0 | 0 | 0 | 0
O=C(CN1C(=O)S/C(=C\c2ccccc2)C1=O)Nc1cc([N+](=O)[O-])ccc1O | ? | 0 | 0 | ? | ? | ?
CC(=O)Nc1ccc(S(=O)(=O)N[C@H]2CO[C@H]3[C@@H]2OC[C@H]3OC(=O)Nc2ccccc2)cc1 | - | - | - | 0 | - | -
CC1=C(C#N)c2nc(N)c(C#N)c(C)c2/C1=C\c1ccc(-c2ccccc2C(=O)O)o1 | 12.6µM | 26.7µM | 44.7µM | ? | 7.94µM | 35.5µM
O=C(O)CCCSc1ccc(Cl)cc1 | - | - | - | 0 | - | -
CN(c1ccc([N+](=O)[O-])cc1C(N)=O)C1CCCCC1 | 79µM | 0 | 0 | 0 | 0 | 0
CCOc1ccc(S(=O)(=O)[C@H]2CS(=O)(=O)C[C@@H]2N2CCOCC2)cc1 | - | - | - | 0 | - | -
O=S(=O)(NCCc1c[nH]c2ccccc12)c1ccccc1 | 0 | 0 | 0 | 0 | 0 | 0
Oc1ccc2ccccc2c1CN1CCN(c2ccccc2F)CC1 | 0 | 0 | 0 | 45µM | 28µM | 0
C=CCn1sc(N)c(C(=O)OCC)c1=S | ? | 0 | 0 | 0 | 0 | 0
Cc1cc(C(C)(C)C)ccc1OCCN1CCCC1 | ? | 0 | 0 | ? | 32µM | 8.9µM
Cn1ncc(C#N)c1/N=C/N1CCCCCC1 | 0 | 0 | 0 | 0 | ? | 0
N#Cc1c(NC(=O)C2CC(c3ccccc3O)=NO2)sc2c1CCC2 (stereo unspecified) | 0 | 19µM | 0 | ? | 8.9µM | 0
CC1NC(=O)c2cc3ccccc3cc2-n2c1nc1cc(F)ccc1c2=O (stereo unspecified) | - | 0 | - | ? | - | -
COc1ccccc1/C=C/C(=O)NC(=S)N1CCN(C)CC1 | 0 | 0 | 0 | 0 | ? | 0
O=C1[C@@H]2[C@H]3CC[C@H](C3)[C@@H]2C(=O)N1O | 0 | 0 | 0 | 0 | - | 0
O=C1CC(c2ccc(O)c(O)c2)Oc2cc(O)cc(O)c21 (stereo unspecified) | 0 | 0 | 0 | 6.3µM | 0[2.33 µM] | 79µM
c1ccc(CSc2ncccn2)cc1 | 0 | ? | 0 | 0 | 25µM | 0
COc1ccc(-n2nc(C(=O)NCC(=O)NCCCN3CCC(C)CC3)c3ccccc3c2=O)cc1Cl | 0 | 0 | 0 | 0 | 0 | 0
O=C(CSc1nnc(CNc2cccc(C(F)(F)F)c2)n1Cc1ccco1)NCc1ccco1 | 0 | 29.9µM | 0 | ? | 0 | 0[11.4 µM]
COc1ccnc(CSC(N)=Nc2ccccc2C(F)(F)F)c1 | 0 | 0 | 0 | 0 | 0 | 0
CCc1cccc(CC)c1NC(=O)CCS(=O)(=O)c1ccc(Br)s1 | 0 | - | 0 | 0 | 22.4µM | 0
